Read-out in experiment [1]: Monocyte Chemoattractant Protein-1 (MCP1), CCL2 (gene 6347)
Briefly: BSK_SAg_MCP1: BioMAP Diversity Plus: SAg Assay for Monocyte Chemoattractant Protein-1 (MCP1) Biomarker Activity (AID 2283090). The note with it: primary human HUVEC with PBMC; actives raise or lower the signal. The procedure, abridged:
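MCP-1 levels in the endothelial–PBMC SAg co-culture were quantified by ELISA at 24 h post-dosing; both increases and decreases versus DMSO scored. Cytotoxicity monitored by SRB total protein in parallel cultures.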

Read-out in experiment [2]: E-selectin (Homo sapiens) (UniProt P16581)
As to the kind of experiment: BSK_SAg_Eselectin: BioMAP Diversity Plus: SAg Assay for Eselectin Biomarker Activity (AID 2283091). The note with it: primary human HUVEC with PBMC; actives raise or lower the signal. The method, boiled down: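 Co-culture: HUVEC + PBMC. Dose compound; 24 h. ELISA for E-selectin. Bidirectional fit vs DMSO.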

A short description of experiment [3]: BSK_SAg_PBMCCytotoxicity: PBMC Cytotoxicity Assessment in the BioMAP Diversity Plus: SAg Assay (AID 2283093).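 For AC50: PBMC superantigen activated with SEB plus TSST-1 one hour after compound addition.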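 Note: PBMC viability measured as Alamar Blue reduction fluorescence at 546/580 nm; fitted both ways against DMSO so a hit may be loss or gain of signal.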 The note with it: primary human HUVEC with PBMC. The method, boiled down: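 HUVEC/PBMC co-culture; PBMC exposed to chemical 1 h before SEB and TSST-1 activation (20 ng/mL each), incubated 90 h, then Alamar Blue 6 h, fluorescence 546/580 nm. Bidirectional fit versus DMSO baseline.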

Read-out in experiment [4]: Interleukin-8 (IL8), CXCL8 (gene 3576)
As to the kind of experiment: BSK_SAg_IL8: BioMAP Diversity Plus: SAg Assay for Interleukin-8 (IL8) Biomarker Activity (AID 2283094). Particulars: primary human HUVEC with PBMC; actives raise or lower the signal. The procedure, abridged: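 In this co-culture of human umbilical vein endothelium with peripheral blood mononuclear cells, IL-8 is assayed by ELISA at 24 h. DMSO serves as baseline for bidirectional curve fitting.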

A short description of experiment [5]: BSK_SAg_Proliferation: Cell Proliferation Assessment in the BioMAP Diversity Plus: SAg Assay (AID 2283095).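 Note: relative cell number as total protein by SRB absorbance in sub-confluent culture.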 The note with it: primary human HUVEC with PBMC. The procedure, abridged: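 Readout is SRB-stained protein (560 nm) in a primary human HUVEC and PBMC co-culture; sub-confluent cultures are read at 96 h. Activity is fitted bidirectionally using DMSO as baseline.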

Experiment [6] can be described thus: BSK_SAg_SRB: Viability Assessment in the BioMAP Diversity Plus: SAg Assay (AID 2283096).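 Note: cells read one day after compound addition; hits may be either gain or loss of signal compared with DMSO.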 The note with it: primary human HUVEC with PBMC. The method, boiled down:
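Human umbilical vein endothelial cells co-cultured with PBMC, read 24 h after compound dosing. Total protein measured by sulforhodamine B staining (0.1% SRB after 10% TCA fixation, absorbance 560 nm); bidirectional fit versus DMSO baseline.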

Experiment [7] concerns the target human CYP2D6, CYP2D6 (gene 1565) (UniProt P10635). Briefly: NVS_ADME_hCYP2D6: NovaScreen (NVS) CYP450-related Enzyme Activity (ADME) Assay for human CYP2D6 (AID 2283107; active = hit-call score of the fitted dose curve at least 0.9, where 1 is the maximum). The procedure, abridged:
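Insect-cell recombinant enzyme + fluorogenic substrate, cell-free; 1 h incubation; fluorescence intensity readout. Acetonitrile = neg. ctrl/baseline. Single-point 10 uM, duplicate; follow-up concentration series.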

Experiment [8] addresses human Esterase Plasma (ES), BCHE (gene 590) (UniProt P06276). As to the kind of experiment: NVS_ENZ_hES: NovaScreen (NVS) Enzymatic Assay for human Esterase Plasma (ES) (AID 2283157; active = hit-call score of the fitted dose curve at least 0.9, where 1 is the maximum). The procedure, abridged:
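Esterase from human plasma, cell-free, colorimetric absorbance read 0.25 h after dosing. Screened at 25 uM in duplicate, with threshold-passing chemicals run in concentration-response up to 50 uM; loss of signal fitted versus DMSO.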

Read-out in experiment [9]: Monokine induced gamma interferon (MIG), CXCL9 (gene 4283)
As to the kind of experiment: BSK_SAg_MIG: BioMAP Diversity Plus: SAg Assay for Monokine induced gamma interferon (MIG) Biomarker Activity (AID 2283092). The note with it: primary human HUVEC with PBMC; actives raise or lower the signal. The procedure, abridged:
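Values reflect bidirectional fitting of ELISA-measured MIG against DMSO vehicle, taken 24 h after dosing of a co-culture of human umbilical vein endothelial cells and peripheral blood mononuclear cells.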

The target in experiment [10] is human Dual Specificity Protein Phosphatase 3 (DUSP3), DUSP3 (gene 1845) (UniProt P51452). As to the kind of experiment: NVS_ENZ_hDUSP3: NovaScreen (NVS) Enzymatic Assay for human Dual Specificity Protein Phosphatase 3 (DUSP3) (AID 2283152; active = hit-call score of the fitted dose curve at least 0.9, where 1 is the maximum;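 note: phosphatase activity of recombinant human DUSP3 on a fluorogenic substrate without cells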). The procedure, abridged:
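Cell-free assay with recombinant human DUSP3 and fluorogenic substrate, read by fluorescence intensity. Primary screen ran duplicate at 25 uM; actives followed up in concentration series; loss of signal versus DMSO scored.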

Experiment [11] deals with Cytochrome P450 2C19 (Homo sapiens) (UniProt P33261). Briefly: NVS_ADME_hCYP2C19: NovaScreen (NVS) CYP450-related Enzyme Activity (ADME) Assay for human CYP2C19 (AID 2283113; active = hit-call score of the fitted dose curve at least 0.9, where 1 is the maximum;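 note: potency for inhibition seen as loss of fluorescent signal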). The method, boiled down: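 Fluorescence intensity was measured 1 hour after chemicals were added to insect-cell-derived recombinant CYP2C19 with fluorogenic substrate. Decreased signal versus acetonitrile control was taken as reduced enzyme activity; initial testing used 10 uM in duplicate.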

The target of experiment [12] is human Ephrin type-A Receptor 1 (EphA1), EPHA1 (gene 2041) (UniProt P21709). Briefly: NVS_ENZ_hEphA1: NovaScreen (NVS) Enzymatic Assay for human Ephrin type-A Receptor 1 (EphA1) (AID 2283158; active = hit-call score of the fitted dose curve at least 0.9, where 1 is the maximum;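 note: activity is signal loss versus DMSO meaning EphA1 kinase inhibition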). The procedure, abridged:
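Chemicals first tested in duplicate at 25 uM against recombinant EphA1 with a fluorescent substrate; those passing threshold went to singleton dose-response topping at 50 uM. Activity read 1 h later as mobility-shift fluorescence, loss of signal relative to DMSO.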

Molecules are shown by their SMILES. Where “and” joins values, the source holds several entries; their conditions need not be identical. Equal entries are not always repeated. Results filed as inconclusive are left out. Some structures have more than one record in an assay (separate samples or runs), and their calls can disagree. Calls of active or inactive are those of the source. Rule for the calls, unless noted: active = hit-call score of the fitted dose curve at least 0.9, where 1 is the maximum; inactive = score below 0.9.

Among the data in PubChem BioAssay (EPA / NIEHS) are outcome and AC50 values, retold here.

Sequence of E-selectin (Homo sapiens) (P16581 whole entry, looked up): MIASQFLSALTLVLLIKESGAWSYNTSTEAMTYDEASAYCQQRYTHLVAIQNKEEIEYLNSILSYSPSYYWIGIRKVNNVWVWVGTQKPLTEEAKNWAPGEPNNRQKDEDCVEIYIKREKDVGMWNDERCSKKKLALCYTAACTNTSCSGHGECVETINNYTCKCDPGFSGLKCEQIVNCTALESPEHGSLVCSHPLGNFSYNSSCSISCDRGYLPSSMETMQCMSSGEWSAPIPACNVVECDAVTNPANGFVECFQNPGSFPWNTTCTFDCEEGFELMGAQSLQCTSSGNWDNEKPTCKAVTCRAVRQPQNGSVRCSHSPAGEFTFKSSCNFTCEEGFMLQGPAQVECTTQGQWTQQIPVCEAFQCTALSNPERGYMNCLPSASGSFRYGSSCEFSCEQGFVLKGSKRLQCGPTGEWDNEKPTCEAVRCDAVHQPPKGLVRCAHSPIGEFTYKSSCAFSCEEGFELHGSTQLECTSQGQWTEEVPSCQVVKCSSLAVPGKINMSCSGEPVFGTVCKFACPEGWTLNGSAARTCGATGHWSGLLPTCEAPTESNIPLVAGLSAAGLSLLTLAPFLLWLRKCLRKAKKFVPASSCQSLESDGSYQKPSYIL
Sequence of human Dual Specificity Protein Phosphatase 3 (DUSP3), DUSP3 (gene 1845) (P51452 whole entry, looked up): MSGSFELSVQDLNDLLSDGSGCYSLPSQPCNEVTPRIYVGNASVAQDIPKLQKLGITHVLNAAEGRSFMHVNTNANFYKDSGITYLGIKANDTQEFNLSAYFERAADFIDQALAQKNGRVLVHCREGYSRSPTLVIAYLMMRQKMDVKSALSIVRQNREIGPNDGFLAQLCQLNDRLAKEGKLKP
Sequence of human Ephrin type-A Receptor 1 (EphA1), EPHA1 (gene 2041) (P21709 whole entry, looked up): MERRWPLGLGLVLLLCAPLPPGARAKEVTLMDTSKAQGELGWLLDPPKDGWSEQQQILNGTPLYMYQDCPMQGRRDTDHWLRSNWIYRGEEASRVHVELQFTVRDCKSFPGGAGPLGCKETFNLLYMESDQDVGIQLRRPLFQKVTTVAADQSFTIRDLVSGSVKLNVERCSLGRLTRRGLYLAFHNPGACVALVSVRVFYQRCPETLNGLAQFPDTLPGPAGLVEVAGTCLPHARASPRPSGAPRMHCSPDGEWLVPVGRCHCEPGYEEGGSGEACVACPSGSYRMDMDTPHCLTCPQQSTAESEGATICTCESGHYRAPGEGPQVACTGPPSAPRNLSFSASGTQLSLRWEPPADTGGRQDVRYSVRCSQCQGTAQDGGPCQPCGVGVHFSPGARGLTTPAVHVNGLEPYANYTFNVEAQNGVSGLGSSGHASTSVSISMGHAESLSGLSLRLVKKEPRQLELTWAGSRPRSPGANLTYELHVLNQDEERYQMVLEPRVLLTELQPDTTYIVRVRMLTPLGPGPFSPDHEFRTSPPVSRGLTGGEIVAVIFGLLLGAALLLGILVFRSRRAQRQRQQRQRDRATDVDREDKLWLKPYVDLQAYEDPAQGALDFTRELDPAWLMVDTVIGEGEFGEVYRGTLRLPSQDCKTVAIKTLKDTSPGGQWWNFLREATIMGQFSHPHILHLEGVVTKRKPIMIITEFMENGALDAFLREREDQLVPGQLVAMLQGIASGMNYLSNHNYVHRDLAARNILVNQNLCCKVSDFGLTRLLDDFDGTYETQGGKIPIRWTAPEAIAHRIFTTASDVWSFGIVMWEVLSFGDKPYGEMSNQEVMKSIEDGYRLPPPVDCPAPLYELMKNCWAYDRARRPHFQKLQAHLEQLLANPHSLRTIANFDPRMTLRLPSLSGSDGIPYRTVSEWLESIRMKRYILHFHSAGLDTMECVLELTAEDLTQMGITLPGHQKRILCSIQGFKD
Sequence of human Esterase Plasma (ES), BCHE (gene 590) (P06276 whole entry, looked up): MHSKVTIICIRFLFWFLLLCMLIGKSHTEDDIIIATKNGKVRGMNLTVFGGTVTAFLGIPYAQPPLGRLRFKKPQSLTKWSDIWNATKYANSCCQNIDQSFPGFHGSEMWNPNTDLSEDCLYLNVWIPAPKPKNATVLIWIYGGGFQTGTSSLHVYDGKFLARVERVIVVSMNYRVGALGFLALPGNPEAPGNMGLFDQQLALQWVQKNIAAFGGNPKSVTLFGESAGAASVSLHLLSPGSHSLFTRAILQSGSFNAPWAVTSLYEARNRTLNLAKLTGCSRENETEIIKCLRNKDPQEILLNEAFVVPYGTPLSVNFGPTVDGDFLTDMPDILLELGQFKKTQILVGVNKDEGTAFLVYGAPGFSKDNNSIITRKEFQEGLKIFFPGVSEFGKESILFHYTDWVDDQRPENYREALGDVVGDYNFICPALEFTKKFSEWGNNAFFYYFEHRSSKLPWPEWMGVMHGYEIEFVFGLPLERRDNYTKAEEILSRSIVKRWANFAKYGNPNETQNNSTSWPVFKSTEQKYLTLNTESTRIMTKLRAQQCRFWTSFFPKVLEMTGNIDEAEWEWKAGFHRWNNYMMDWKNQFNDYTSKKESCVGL
Sequence of human CYP2D6, CYP2D6 (gene 1565) (P10635 whole entry, looked up): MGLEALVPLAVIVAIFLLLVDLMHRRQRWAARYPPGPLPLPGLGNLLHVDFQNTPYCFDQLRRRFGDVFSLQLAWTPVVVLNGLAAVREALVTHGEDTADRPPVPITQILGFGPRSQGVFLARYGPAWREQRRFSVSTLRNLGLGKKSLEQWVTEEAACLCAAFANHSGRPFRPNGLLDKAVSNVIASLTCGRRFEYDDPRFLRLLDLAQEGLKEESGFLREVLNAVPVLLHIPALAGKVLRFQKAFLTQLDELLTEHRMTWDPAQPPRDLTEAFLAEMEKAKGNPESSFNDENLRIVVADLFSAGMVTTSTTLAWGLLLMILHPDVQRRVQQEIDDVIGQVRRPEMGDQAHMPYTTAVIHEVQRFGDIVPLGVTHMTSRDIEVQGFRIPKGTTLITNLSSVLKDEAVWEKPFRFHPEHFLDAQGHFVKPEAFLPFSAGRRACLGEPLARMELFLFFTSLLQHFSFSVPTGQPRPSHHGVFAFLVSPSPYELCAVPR

One may read the AC50 as the concentration at which the activity in the assay is half-maximal. Turning to `CC(C)[N+](C)(CCOC(=O)C1c2ccccc2Oc2ccccc21)C(C)C`, the outcome in [1], in experiment [2], in experiment [3], in [4], in [5] and in [6] was inactive. The AC50 in [7] is 0.741 µM (active); in experiment [8] it was 2.02 µM (active).

As to `CCCCCCCCCCCC(C)=O`, the AC50 in experiment [1] was 31.1 µM (active); in experiment [2], 33.3 µM (active); in experiment [3], 32 µM (active); in experiment [4], 33.8 µM (active); in [5], 34 µM (active). For the same molecule, the outcome in [9] and in experiment [6] was inactive.

On to `C[N+](C)(C)CCCNS(=O)(=O)C(F)(F)C(F)(F)C(F)(F)C(F)(F)C(F)(F)C(F)(F)C(F)(F)C(F)(F)F`, for which the result in [2], in experiment [3], in [4] and in experiment [5] was inactive. Besides, the concentration at half-maximal activity (AC50) in experiment [3] was 51.3 µM (active); in [5] it was 46.5 µM (active); in experiment [6], 43.5 µM (active) and 46.5 µM (active).

With `CC(C)CCCCCOC(=O)CS`, the outcome in [1], in [2], in experiment [3], in experiment [4], in [5] and in experiment [6] was inactive. Also, the concentration at half-maximal activity (AC50) in [10] is 25 µM (active).

Take `CCCCC1C(=O)N(c2ccccc2)N(c2ccccc2)C1=O`: the outcome in [1], in experiment [2], in [9], in experiment [3], in experiment [4] and in experiment [5] was inactive. In [6], the outcome was inactive.

Regarding `Nc1nc(N)nc(-c2ccccc2)n1`, the result in experiment [1], in experiment [2], in experiment [3], in experiment [4], in experiment [5] and in [6] was inactive.

Turning to `Oc1ccc(/C=C/c2cc(O)cc(O)c2)cc1`, the result in experiment [2], in [9], in [3], in experiment [4] and in experiment [6] was inactive. In addition, the half-maximal activity concentration (AC50) in experiment [5] was 20 µM (active).

For `O=C(O)C(F)(F)C(F)(F)C(F)(F)C(F)(F)C(=O)O`, the result in experiment [1], in [2], in [9], in experiment [3], in experiment [4] and in [5] was inactive. Also, the outcome in [6] was inactive.

`CC(C)C(=O)OCCc1ccccc1`: the result in experiment [1], in experiment [2], in experiment [3], in [4], in [5] and in experiment [6] was inactive.

As for `CC(C)c1cccc(C(C)C)c1N`, the result in experiment [1], in experiment [2], in [3], in experiment [4], in [5] and in experiment [6] was inactive.

With `C=CC(=O)OCCCCCCCC(C)C`, the result in experiment [2], in [9], in [4], in [6] and in [12] was inactive. The figures for the concentration at half-maximal activity (AC50) in experiment [3], in experiment [5] and in experiment [11] were 20 µM (active), 23.3 µM (active) and 1.67 µM (active), respectively.

`CC1=CC=C(C(C)C)CC1`: the result in experiment [2], in [3], in [4], in experiment [5] and in experiment [6] was inactive.

For the molecule `CCCCCCCCC(CO)CCCCCC` (stereo not given), the result in experiment [2], in experiment [3], in [4], in experiment [5] and in experiment [6] was inactive.
